About 83,000 compounds went through this panel and 20% of them were active in at least one assay; those are over-represented in the sample as a whole.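 Note: values are percent growth. 100 is the growth of untreated cells, values between 100 and 0 indicate rising inhibition; between -100 and 0 indicates cell death.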 Values without a mark were called inactive. Calls of active or inactive are those of the source. The calls were made as follows: active = growth percent below 10; inactive = the rest.

This note sets out measurements from PubChem BioAssay (NCI).

Test systems include MOLT-4 leukemia; SR leukemia; RPMI-8226 leukemia; OVCAR-8 ovarian; OVCAR-5 ovarian; OVCAR-4 ovarian; SK-OV-3 ovarian; IGROV1 ovarian; OVCAR-3 ovarian; HS 578T breast; NCI/ADR-RES ovarian; T-47D breast; BT-549 breast; MDA-MB-435 melanoma; SW-620 colon; MCF7 breast; HCT-116 colon; HCC-2998 colon; KM12 colon.
What all share (assay): NCI-60 one-dose screen, 48 h (100 = growth as untreated, 0 = no growth, -100 = all killed)
Holding throughout (conditions): 10 µM unless noted

For `O=Cc1cn(Cc2ccc(Cl)cc2)c2ccccc12`, the growth with MOLT-4 leukemia was 90.1%; with SR leukemia, 80.9%; with RPMI-8226 leukemia, 77.1%; with OVCAR-8 ovarian it was 90.1%; with OVCAR-5 ovarian, -36.7% (active); in the assay on OVCAR-4 ovarian, 57.5%. Also, the growth in the assay on SK-OV-3 ovarian is 31.1%; in the assay with IGROV1 ovarian, 6.46% (active); with OVCAR-3 ovarian, 63.8%; in the assay on HS 578T breast it was 83.9%; in the assay on NCI/ADR-RES ovarian, 90.6%; in the assay on T-47D breast it was 24.4%. The growth in the assay with BT-549 breast was 92.7%; in the assay on MDA-MB-435 melanoma, 104%; in the assay on SW-620 colon, 68.1%; in the assay with MCF7 breast, 55.5%; with HCT-116 colon, 63.2%; in the assay on HCC-2998 colon, 98%. For the same compound, in the assay with KM12 colon, the growth is 109%.

For `C#C[C@]1(OC(=O)CCCCCC)CC[C@H]2[C@@H]3CCC4=CC(=O)CC[C@@H]4[C@H]3CC[C@@]21C`, the growth was 26.1% with MOLT-4 leukemia; 17.5% in the assay with SR leukemia; 1.02% (active) with RPMI-8226 leukemia; 51.9% with OVCAR-8 ovarian; 65.4% in the assay on OVCAR-5 ovarian; 53.6% in the assay on OVCAR-4 ovarian. Further, the growth with SK-OV-3 ovarian is 55.1%; with IGROV1 ovarian, 42.5%; in the assay with OVCAR-3 ovarian, 73%; in the assay on HS 578T breast it was 72%; with NCI/ADR-RES ovarian it was 40.3%; in the assay on T-47D breast it was 37.8%. Also, the growth in the assay with BT-549 breast was 34.1%; in the assay on MDA-MB-435 melanoma, 18.3%; with SW-620 colon it was 28.1%; in the assay on MCF7 breast it was 76%; in the assay on HCT-116 colon, 12%; in the assay with HCC-2998 colon, 49.9%. Further, the growth in the assay on KM12 colon is 29.2%.

As to `COc1ccc2c(c1)c(-c1nc(-c3c[nH]c4ncccc34)cs1)cn2CCN1CCOCC1`, the growth was 45.7% in the assay with MOLT-4 leukemia; 45.5% in the assay on SR leukemia; 22.3% in the assay on RPMI-8226 leukemia; 37.9% with OVCAR-8 ovarian; 82.9% in the assay on OVCAR-5 ovarian; 28% in the assay on OVCAR-4 ovarian. Also, the growth is 67.9% with SK-OV-3 ovarian; 27.7% with IGROV1 ovarian; 59% with OVCAR-3 ovarian; 37.5% in the assay with HS 578T breast; 38.7% in the assay on NCI/ADR-RES ovarian; -1.96% (active) in the assay on T-47D breast. For the same compound, the growth is 50.6% in the assay with BT-549 breast; 73% in the assay with MDA-MB-435 melanoma; 75.5% in the assay with SW-620 colon; 5.06% (active) in the assay on MCF7 breast; 52.5% with HCT-116 colon; 74.1% with HCC-2998 colon. The growth in the assay on KM12 colon was 20.2%.

For `CCOC(=O)[C@@H](C)C[C@H](Cc1ccccc1)NC(=O)c1csc([C@@H](C[C@H](C(C)C)N(C)C(=O)[C@@H](NC(=O)[C@H]2CCCCN2C)C(C)(C)C)OC(C)=O)n1`, the growth in the assay on MOLT-4 leukemia was 7.61% (active); in the assay on SR leukemia it was 3.63% (active); with RPMI-8226 leukemia, 11.9%; in the assay on OVCAR-8 ovarian, 6.71% (active); with OVCAR-5 ovarian it was 32.3%; in the assay with OVCAR-4 ovarian, 42.7%. The growth in the assay with SK-OV-3 ovarian was 13.2%; with IGROV1 ovarian, 18.1%; with OVCAR-3 ovarian, -6.79% (active); in the assay with HS 578T breast, 6.42% (active); in the assay on NCI/ADR-RES ovarian it was 6.69% (active); in the assay with T-47D breast, 62.7%. Further, the growth in the assay on BT-549 breast was -27.2% (active); with MDA-MB-435 melanoma, -66.4% (active); in the assay on SW-620 colon, 26.2%; in the assay on MCF7 breast, 13.8%; in the assay on HCT-116 colon, 2.35% (active); with HCC-2998 colon, -2.49% (active). Further, the growth with KM12 colon is 3.85% (active).

In the case of `COC(=O)[C@@H](C)C[C@H](Cc1ccc(F)cc1)NC(=O)c1csc([C@@H](C[C@H](C(C)C)N(C)C(=O)[C@@H](NC(=O)[C@H]2CCCCN2C)C2CC2)OC(C)=O)n1`, the growth in the assay with MOLT-4 leukemia was 17.8%; with SR leukemia, 17.5%; with RPMI-8226 leukemia, 20.4%; in the assay on OVCAR-8 ovarian, 22.4%; in the assay with OVCAR-5 ovarian, 49.8%; in the assay with OVCAR-4 ovarian, 46%. In addition, the growth with SK-OV-3 ovarian was 29.1%; in the assay with IGROV1 ovarian, 30.7%; with OVCAR-3 ovarian it was -25% (active); in the assay on HS 578T breast it was 41.1%; in the assay with NCI/ADR-RES ovarian, 76.4%; in the assay on T-47D breast it was 60.1%. The growth is -0.522% (active) in the assay with BT-549 breast; -50.1% (active) with MDA-MB-435 melanoma; 27.2% with SW-620 colon; 19.6% in the assay on MCF7 breast; 3.44% (active) with HCT-116 colon; 28.8% in the assay with HCC-2998 colon. In the assay with KM12 colon, the growth is 14%.

For `O=C1Nc2ccccc2C2c3cccn3-c3ccccc3CN12` (stereo not drawn), the growth in the assay with MOLT-4 leukemia is 29.3%; with SR leukemia it was 19%; in the assay with RPMI-8226 leukemia, 55.2%; with OVCAR-8 ovarian, 63.3%; in the assay on OVCAR-5 ovarian it was 82.3%; with OVCAR-4 ovarian it was 71.7%. The growth in the assay with SK-OV-3 ovarian was 46.7%; in the assay with IGROV1 ovarian it was 62.9%; in the assay on OVCAR-3 ovarian, 41.7%; in the assay with HS 578T breast it was 64.2%; in the assay on NCI/ADR-RES ovarian it was 20.9%; with T-47D breast, 27.7%. In addition, the growth with BT-549 breast is 50.7%; in the assay with MDA-MB-435 melanoma it was -15% (active); in the assay on SW-620 colon it was 24.5%; in the assay with MCF7 breast, 38.8%; in the assay on HCT-116 colon, 41.7%; in the assay with HCC-2998 colon, 71.1%. In addition, the growth in the assay with KM12 colon was 30.3%.

Turning to `CC1(C)CN1P(=O)(N1CC1(C)C)N1CC1(C)C` (stereo not drawn), the growth with MOLT-4 leukemia is 96.6%; in the assay with SR leukemia, 91.3%; in the assay with RPMI-8226 leukemia, 105%; in the assay with OVCAR-8 ovarian, 90.5%; in the assay with OVCAR-5 ovarian, 115%; in the assay on OVCAR-4 ovarian it was 97.9%. Moreover, the growth in the assay on SK-OV-3 ovarian is 102%; in the assay on IGROV1 ovarian, 114%; with OVCAR-3 ovarian, 118%; with HS 578T breast, 93.8%; in the assay with NCI/ADR-RES ovarian, 113%; in the assay on T-47D breast it was 107%. Besides, the growth in the assay on BT-549 breast is 105%; in the assay on MDA-MB-435 melanoma it was 124%; in the assay with SW-620 colon, 100%; with MCF7 breast it was 92.8%; with HCT-116 colon, 105%; in the assay on HCC-2998 colon it was 110%. In addition, the growth with KM12 colon is 116%.
